Activity calls are given as the source filed them. Rule for the calls: active = hit-call score of the fitted dose curve at least 0.9, where 1 is the maximum; inactive = score below 0.9.
Columns and labels:
[1] = ATG_NFI_CIS: Attagene CIS-FACTORIAL HepG2 Assay for human Nuclear Factor I (NFI) (AID 2282989); details: HepG2 cis-regulatory reporter, NFI response element transcription; actives raise or lower the signal
Method in brief: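 Reporter transcription driven by endogenous transcription factors in HepG2 cells; 24 h treatment. Quantitation by labelled RT-PCR fragments on capillary electrophoresis, gain- or loss-of-signal relative to DMSO.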

[2] = biological target: Myc proto-oncogene protein (Homo sapiens) (UniProt P01106); experiment: ATG_Myc_CIS: Attagene CIS-FACTORIAL HepG2 Assay for human Myelocytomatosis (Myc) Proto-Oncogene Transcription Factor (AID 2282990); details: HepG2, Attagene cis-reporter transcription factor activity; actives raise or lower the signal
Method in brief: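 Cells of the HepG2 human liver line bear multiple cis-driven reporter transcription units. Reporter mRNA after 24 h exposure is reverse-transcribed, amplified, labelled and resolved by capillary electrophoresis, with gain- or loss-of-signal fitting relative to DMSO.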

[3] = ATG_NF_kB_CIS: Attagene CIS-FACTORIAL HepG2 Assay for human Nuclear Factor Kappa B (NF-kB) (AID 2282991); details: HepG2 Attagene cis-factorial NF-kB reporter mRNA; actives raise or lower the signal
Method in brief: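 Endpoint from a 52-component multiplexed HepG2 reporter panel: cis-regulated transcription units transiently transfected, 24 h dosing, reporter mRNA quantified by RT-PCR and capillary electrophoresis, scored as increase or decrease against DMSO.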

[4] = ATG_NRF2_ARE_CIS: Attagene CIS-FACTORIAL HepG2 Assay for human Nuclear Factor Erythroid 2 Related Factor 2 (NFR2) response to Antioxidant Response Elements (ARE) (AID 2282992); details: HepG2 Attagene ARE/NRF2 reporter, transcription factor activity; actives raise or lower the signal;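 for AC50: reporter mRNA level measured by RT-PCR and capillary electrophoresis fluorescence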
Method in brief: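 Readout: reporter mRNA quantified by RT-PCR plus FAM-labelled primer extension, HpaI digestion and capillary electrophoresis, 24 h after dosing transfected HepG2 cells. Gain or loss of signal is fitted bidirectionally against DMSO baseline.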

[5] = ATG_Oct_MLP_CIS: Attagene CIS-FACTORIAL HepG2 Assay for human Octamer-Binding Transcription Factor (Oct) (AID 2282993); details: HepG2 Attagene cis-factorial Oct reporter, mRNA; actives raise or lower the signal
Method in brief: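 Transfected HepG2 cells, 24 h treatment. Reporter mRNA quantified by RT-PCR–capillary electrophoresis; bidirectional fitting against DMSO.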

[6] = biological target: Cellular tumor antigen p53 (Homo sapiens) (UniProt P04637); experiment: ATG_p53_CIS: Attagene CIS-FACTORIAL HepG2 Assay for human p53 Transcription Factor (AID 2282994); details: HepG2 p53 cis-element reporter, Attagene mRNA; actives raise or lower the signal
Method in brief: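 Read-out: reporter mRNA by RT-PCR plus capillary electrophoresis with fluorescence detection. Human HepG2 liver cells carried transfected multi-reporter cis-element constructs, dosed 24 h. Gain or loss of signal fitted bidirectionally against DMSO control.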

[7] = BSK_3C_TissueFactor: BioMAP Diversity Plus: 3C Assay for Tissue Factor Biomarker Activity (AID 2282997); details: BioMAP 3C HUVEC, tissue factor biomarker readout; actives raise or lower the signal
Method in brief: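 After a 24 h chemical exposure of primary human umbilical vein endothelial cells, Tissue Factor levels were quantified by ELISA.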

[8] = BSK_3C_uPAR: BioMAP Diversity Plus: 3C Assay for Urokinase-type plasminogen activator receptor (uPAR) Biomarker Activity (AID 2282998); details: BioMAP 3C HUVEC, uPAR biomarker ELISA; actives raise or lower the signal
Method in brief: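 Readout: ELISA for surface uPAR. System: human umbilical vein endothelial primary cells, 24 h after chemical exposure. Analysis: bidirectional fit, DMSO baseline.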

[9] = BSK_3C_VCAM1: BioMAP Diversity Plus: 3C Assay for Vascular cell adhesion molecule 1 (VCAM1) Biomarker Activity (AID 2282999); details: BioMAP 3C HUVEC, VCAM1 ELISA, cytokine-stimulated; actives raise or lower the signal
Method in brief: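 Activity fitted in both directions relative to DMSO, with ELISA measurement of the surface marker on primary HUVEC (3C) at 24 h post-treatment; parallel SRB staining (0.1% SRB, TCA-fixed, 560 nm) flagged overt cytotoxicity.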

[10] = BSK_4H_Eotaxin3: BioMAP Diversity Plus: 4H Assay for Eotaxin 3 Biomarker Activity (AID 2283000); details: primary human endothelial cells (HUVEC); actives raise or lower the signal
Method in brief: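 Chemicals were added to human umbilical vein endothelium cultures, and Eotaxin-3 was quantified by ELISA at 24 h. Values were derived by bidirectional fitting with DMSO serving as negative control and activity baseline.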

Measured: AC50

Cellular tumor antigen p53 (Homo sapiens), sequence (P04637 whole entry, looked up): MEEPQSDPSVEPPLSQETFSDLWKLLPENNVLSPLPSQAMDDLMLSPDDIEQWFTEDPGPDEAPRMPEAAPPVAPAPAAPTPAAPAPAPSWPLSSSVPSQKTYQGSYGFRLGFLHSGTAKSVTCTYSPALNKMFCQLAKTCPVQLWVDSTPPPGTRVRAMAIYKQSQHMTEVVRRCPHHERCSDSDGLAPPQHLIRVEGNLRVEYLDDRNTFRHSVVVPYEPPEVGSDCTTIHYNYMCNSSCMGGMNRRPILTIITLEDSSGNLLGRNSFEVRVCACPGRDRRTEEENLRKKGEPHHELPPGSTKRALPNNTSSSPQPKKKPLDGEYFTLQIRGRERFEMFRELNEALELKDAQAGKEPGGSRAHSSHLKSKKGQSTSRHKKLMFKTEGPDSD
Myc proto-oncogene protein (Homo sapiens), sequence (P01106 whole entry, looked up): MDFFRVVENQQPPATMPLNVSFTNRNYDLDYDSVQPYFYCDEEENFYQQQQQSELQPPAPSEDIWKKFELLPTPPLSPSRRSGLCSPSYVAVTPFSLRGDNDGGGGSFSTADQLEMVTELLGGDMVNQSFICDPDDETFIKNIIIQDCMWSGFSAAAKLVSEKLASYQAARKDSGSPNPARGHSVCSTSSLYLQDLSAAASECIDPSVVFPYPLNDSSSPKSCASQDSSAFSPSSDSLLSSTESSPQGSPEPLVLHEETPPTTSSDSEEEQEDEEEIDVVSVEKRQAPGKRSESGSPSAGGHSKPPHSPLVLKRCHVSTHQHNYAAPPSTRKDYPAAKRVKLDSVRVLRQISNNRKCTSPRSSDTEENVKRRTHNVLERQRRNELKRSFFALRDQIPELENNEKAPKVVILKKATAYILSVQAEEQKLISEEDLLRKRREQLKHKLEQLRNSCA

C[Si](C)(C)O[Si](C)(C)C
inactive: [1] | [2] | [3] | [4] | [5] | [6]

COc1ccc(CCC(C)=O)cc1
inactive: [1] | [2] | [3] | [4] | [5] | [6]

CSc1c(Cl)c(Cl)c(Cl)c(Cl)c1Cl
active: [1] 154 µM | [2] 167 µM | [4] 48.4 µM | [5] 139 µM
inactive: [3] | [6]

CC(C)CCCCCCCCCCCCCCC(=O)O
inactive: [1] | [2] | [3] | [4] | [5] | [6]

CC(C)C(OC(=O)c1ccccc1)C(C)(C)COC(=O)c1ccccc1 (configuration not stated)
inactive: [1] | [2] | [3] | [4] | [5] | [6]

NCCNc1cccc2ccccc12
active: [1] 178 µM | [2] 168 µM | [5] 176 µM | [6] 50.9 µM
inactive: [3] | [4]

CCC1(C)NC(=O)NC1=O (configuration not stated)
inactive: [1] | [2] | [3] | [4] | [5] | [6]

C=COCCOCCOC=C
inactive: [1] | [2] | [3] | [4] | [5] | [6]

CCCC(O)C(O)CO (configuration not stated)
inactive: [1] | [2] | [3] | [4] | [5] | [6]

O=C(Nc1ccc([N+](=O)[O-])cc1)Nc1ccc([N+](=O)[O-])cc1 (tested in a mixture with another compound)
inactive: [1] | [2] | [3] | [4] | [5] | [6]

Nc1c(Cl)cc(Cl)cc1[N+](=O)[O-]
active: [4] 41.5 µM
inactive: [1] | [2] | [3] | [5] | [6]

CCOC(=O)[C@@H](C)Oc1ccc(Oc2nc3ccc(Cl)cc3o2)cc1
active: [4] 39.9 µM
inactive: [1] | [2] | [3] | [5] | [6]

CCc1ccc(O)cc1
inactive: [1] | [2] | [3] | [4] | [5] | [6]

COC(=O)c1cccnc1
inactive: [1] | [2] | [3] | [4] | [5] | [6]

CC(C)C[C@H](NC(=O)OCC1c2ccccc2-c2ccccc21)C(=O)O
inactive: [1] | [2] | [3] | [5] | [6]
active: [4] 31.1 µM

CCOC(=O)CC(C)O (configuration not stated)
inactive: [1] | [2] | [3] | [4] | [5] | [6]

CCOC(=O)c1ccc(N)cc1
inactive: [1] | [2] | [3] | [4] | [5] | [6]

CCCCOCC
inactive: [1] | [2] | [3] | [4] | [5] | [6]

COS(=O)(=O)O
inactive: [1] | [2] | [3] | [4] | [5] | [6]

Cc1cc(=O)oc2cc(N(C)C)ccc12
inactive: [1] | [2] | [3] | [4] | [6]
active: [5] 57.4 µM

COc1cc(C(C)C)ccc1C
inactive: [1] | [2] | [3] | [4] | [5] | [6]

CC(CN=Cc1ccccc1O)N=Cc1ccccc1O (configuration not stated)
active: [3] 63.6 µM | [4] 69.5 µM
inactive: all other assays above

Cc1ccc(S(=O)(=O)Oc2ccc(N=Nc3ccc(-c4ccc(N=Nc5c(O)ccc6cc(S(=O)(=O)O)cc(S(=O)(=O)O)c56)c(C)c4)cc3C)cc2)cc1
inactive: [1] | [2] | [3] | [4] | [5] | [6]

O=C1c2ccccc2C(=O)c2c(O)ccc(O)c21
active: [3] 2.27 µM | [4] 4.07 µM | [7] 1.21 µM | [8] 3.02 µM | [10] 4.31 µM
inactive: [1] | [2] | [5] | [6] | [9]

O=C(O)c1cc(C(=O)O)cc([N+](=O)[O-])c1
inactive: [1] | [2] | [3] | [4] | [5] | [6]

CCCCC(CC)COC(=O)c1ccc(O)cc1 (configuration not stated)
inactive: [1] | [2] | [3] | [4] | [5] | [6]

C=Cc1ccncc1
inactive: [2] | [6]
active: [1] 21.8 µM | [3] 61.5 µM | [4] 25.1 µM | [5] 26.8 µM

COc1ccc(OC)c(N=Nc2c(O)ccc3ccccc23)c1
active: [4] 0.493 µM | [8] 12.2 µM | [9] 20 µM | [10] 9.47 µM
inactive: all other assays above

COc1ccc(N=Nc2cc(C)c(N=Nc3ccc(S(=O)(=O)O)cc3)cc2OC)cc1
active: [1] 149 µM | [4] 25.7 µM
inactive: [2] | [3] | [5] | [6]

Cc1ccc(-c2ccccc2)cc1
inactive: [1] | [2] | [3] | [4] | [5] | [6]

Reference: PubChem BioAssay (EPA / NIEHS)
